# Screens as filed in PubChem BioAssay.
# Sampled rows, rich in hits. Any-hit rate of the full collection: about 11%.
# HPGD block: qHTS Assay for Inhibitors of HPGD (15-Hydroxyprostaglandin Dehydrogenase); 15-hydroxyprostaglandin dehydrogenase [NAD(+)] (Homo sapiens), P15428; purified HPGD, NADH fluorescence kinetic, PGE2 substrate; Potency, µM, usual class: inhibitors; 4.3% of 150,000 active
#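 NADH formation kinetics: reaction with 30 uM PGE2 and 1 mM NAD+ (final), 20 nM enzyme, Tris-HCl pH 8 with Tween 20, after 15 min compound preincubation at room temperature. Fluorescence change, last versus first of five reads.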
# ALDH1A1 inh: qHTS Assay for Inhibitors of Aldehyde Dehydrogenase 1 (ALDH1A1); 7.3% of 220,000 active; Potency, µM (series often up to 75.3 µM), most hits filed as inhibitors; Purified ALDH1A1, NADH fluorescence, propionaldehyde substrate
# Target sequence (P00352 whole entry, looked up): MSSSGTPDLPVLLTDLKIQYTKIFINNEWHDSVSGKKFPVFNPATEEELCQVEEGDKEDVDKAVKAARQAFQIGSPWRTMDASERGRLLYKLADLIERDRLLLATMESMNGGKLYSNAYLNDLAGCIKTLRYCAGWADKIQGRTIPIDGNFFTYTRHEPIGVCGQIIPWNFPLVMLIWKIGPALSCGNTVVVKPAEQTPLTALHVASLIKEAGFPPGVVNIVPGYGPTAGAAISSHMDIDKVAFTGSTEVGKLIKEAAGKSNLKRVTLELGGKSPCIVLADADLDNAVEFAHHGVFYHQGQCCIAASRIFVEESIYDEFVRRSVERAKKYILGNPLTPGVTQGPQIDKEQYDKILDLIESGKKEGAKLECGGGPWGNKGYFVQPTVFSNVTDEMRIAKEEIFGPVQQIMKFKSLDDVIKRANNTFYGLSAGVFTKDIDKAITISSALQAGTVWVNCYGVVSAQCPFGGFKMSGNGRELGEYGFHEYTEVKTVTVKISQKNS
# PNC assembly inh: High Content Assay for Compounds that inhibit the Assembly of the Perinucleolar Compartment; 3.1% of 140,000 active; PC3M PTB-GFP, PNC prevalence imaging, 16 h; hits give low values; activity change (PNC), negative = inhibition, % at 10 µM;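 active = readout at or below -70, meaning at least 70% loss of cells showing the perinucleolar compartment, a nuclear body marking cancer cells; inconclusive = readout between -30 and a set limit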
#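 PC3M cells stably expressing PTB-GFP, 750–1000 cells/well, treated 16 h at 37 °C with compound (23 nl of library stock), in duplicate. After paraformaldehyde fixation and Hoechst stain, imaged at 20x; PNC prevalence scored by image analysis.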
# A number is an active result; n = inactive; u = inconclusive; x = not tested or not shown; ! = not confirmed by another sample; [ ] = another dose, or the depositor's remark. Unless noted, calls come from the whole dose curve; as a rule, active = well fitted inhibition curve with a large enough effect (not every such curve was filed as active); inconclusive = small, poorly fitted or top-dose-only effect, or another doubt; inactive = no such curve, though single readings can be large or run the other way.
SMILES,HPGD block,ALDH1A1 inh,PNC assembly inh
COc1ccccc1CNC(=O)C1(c2ccc(Cl)cc2)CC1,n,n,u
O=C1[C@@H]2[C@H]3[C@H](O)[C@H](O)C/C(=N/OC[C@@H](O)COCc4ccco4)[C@H]3CC[C@H]2C(=O)N1c1ccc(F)cc1F,x,n[13.5 µM],x
Cc1sc(NC(=O)CSc2nnnn2C2CCCC2)c(C#N)c1C,x,u,n
O=C(NNC1=NCCC1)c1cccc(S(=O)(=O)N2CCCC2)c1,n,n,-107
CCOC(=O)C(C)Oc1ccc2c(-c3cccc([N+](=O)[O-])c3)cc(=O)oc2c1 (configuration not stated),35µM,u,n
O=C(C1CC1)N1CCN(S(=O)(=O)c2ccc3c(c2)OCCO3)CC1,x,n,x
Cc1ccc(CN=C(Nc2ccccc2)NC2CCCCC2)cc1,x,n,x
COc1cccc(C(=O)C2=NN(C(C)=O)CC2c2ccco2)c1 (configuration not stated),x,n,x
CCCCOC(=O)Nc1ccc(C)c(Cl)c1,15.8µM,n,n
C/C(=N\NC(=O)c1ccn(C)n1)c1ccc(NC(=O)C2CCCC2)cc1,14µM,n,u
O=Cc1ccc(-c2ccc(F)cc2)o1,x,1.4µM,x
Cc1ccc(NS(=O)(=O)c2cc(C(=O)NCc3ccccn3)ccc2Cl)cc1,n,n,n
O=C(Nc1ccc2c(c1)OCCO2)C1CCN(C(=O)c2ccccc2)CC1,n,14.1µM,-104.8
COc1cc(/C=N/n2c(-c3cc(C)[nH]n3)n[nH]c2=S)cc(OC)c1O,x,n,x
O=C(NC1CCCC1)c1ccc(S(=O)(=O)N2CCCC2)cc1,n,u,n
Cc1c(C(=O)O)nc(/C=C\C(=O)O)[nH]c1=O,n,n[13.5 µM],x
CCOC(=O)N1CCC(N2CCCC(CO)(Cc3ccccc3C)C2)CC1 (configuration not stated),x,n,x
Cn1c(SCC(=O)N2CCOCC2)nc2cccnc21,x,u,n
COc1ccc(-c2csc3c2[N+]2=CCC=C2C3=O)cc1,n,n[13.5 µM],x
COC1(c2ccccc2)NC(=S)NN=C1c1ccccc1 (configuration not stated),n,0.89µM,n
CC1(c2ccccc2)NC(=O)N(Cc2ccc([N+](=O)[O-])cc2)C1=O (configuration not stated),n,n,n
CSc1ccccc1-c1n[nH]c(=S)o1,x,22µM,x
CC1(C)Cc2cccc(C(=O)NC3CCN(Cc4ccccc4)CC3)c2O1,x,n,x
CCOC(=O)c1ccc(NC(=S)N2CCSC2c2ccc(Br)cc2)cc1 (configuration not stated),n,n,n
CCCN(CCC)S(=O)(=O)c1ccc(C(=O)N2CCC(=O)c3ccccc32)cc1,n,18µM,n
SMILES,HPGD block,ALDH1A1 inh,PNC assembly inh
Cc1cccc(-c2n[nH]c(=S)n2/N=C/c2ccc(C)o2)c1,16µM,u,n
COCCCNC(=O)/C=C/c1cccc(Cl)c1,28µM,n,n
NC(=O)c1c(NC(=O)CN2CCOCC2)sc2c1CCC2,n,u,n
O=C1N/C(=N/NC(=O)c2cccc3ccccc23)S/C1=C\c1ccccc1OCc1ccccc1,n,n,n
CCOC(=O)N1CCN(C(=O)c2ccc3c(=O)n(-c4ccc(OC)cc4)c(=S)[nH]c3c2)CC1,n,n,n
O=C1c2ccccc2C(=O)N1/N=C/c1ccc(Oc2ccc([N+](=O)[O-])cn2)cc1,x,n,x
Cc1nc(C)c(C(=O)C2=C(O)C(=O)N(CCCN(C)C)C2c2ccco2)s1 (configuration not stated),n,u,-81
Cc1sc2ncnc(SC(C)C(=O)N3c4ccccc4Sc4ccccc43)c2c1C (configuration not stated),n,n,u
COC(=O)NNC(=O)c1ccc(C)c(Br)c1,n,n,n
O=C(Nc1ccccc1C(=O)N1CCCC1)c1cccc(S(=O)(=O)N2CCCCCC2)c1,n,n,n
CCC(=O)OC1CCC2C3CCc4cc(O)ccc4C3CC[C@]12C (some centres not stated),n,n,x
COc1ccc(C(=O)c2nccc3ccccc23)cc1,x,n,x
O=C(O)CCc1nn2cc(-c3ccccc3)nc2[nH]c1=O,u,u,-100
Cc1cc2cc(CNC(=S)Nc3ccc(OC(F)F)cc3)ccc2[nH]1,n,n,n
N#C/C(=C\c1coc2ccccc2c1=O)C(N)=S,x,31.6µM,x
CCc1ccc(NC(=O)/C(C#N)=C/c2cc3ccc(C)cc3nc2N2CCOCC2)cc1,n,n,n
CCOC(=O)c1c(C)[nH]c(C)c1C(=O)CSc1nc2ccccc2c(=O)n1-c1ccc(CC)cc1,n,u,n
CN1CCN(C(=O)C2=C[C@H](C(C)(C)C)C[C@H](OCCCCO)O2)CC1,x,n,x
CCC(CC)C(=O)Nc1nnc(SCC(=O)NC(C)(C)C)s1,x,n,x
COCCNC(=O)/C(C#N)=C1\N=C(N)c2ccccc21,14µM,u,n
O=[N+]([O-])c1ccc(N/N=C/c2cn(Cc3ccc(F)cc3)c3ccccc23)nc1,n,17.8µM,n
O=C(Cc1cccs1)NNC(=O)C12CC3CC(CC(C3)C1)C2,x,n,x
CCC(C)/C(C)=N/NC(=O)c1ccc(CSc2nc3ccccc3s2)cc1 (configuration not stated),20µM,20µM,n
O=C(NO)c1ccccc1O,n,n,n
CC1=CC(C)(C)N2C(=O)C3(NCCc4c3[nH]c3ccccc43)c3cccc1c32 (configuration not stated),x,n,x
SMILES,HPGD block,ALDH1A1 inh,PNC assembly inh
O=C(CSc1nnc(-c2cccnc2)n1CCN1CCCCC1)Nc1cccc(Cl)c1,n,n,n
CCN1C(=O)[C@H]2[C@H]3[C@H](O)[C@H](O)C/C(=N/OCc4ccccc4)[C@@H]3CC[C@@H]2C1=O,x,n[13.5 µM],x
CCCNc1c(NC(C)=O)c(=O)oc2ccccc12,n,n,n
Cc1ccc(C)c(N2CCN(C(=O)Cn3c(=O)[nH]c4ccsc4c3=O)CC2)c1,n,n,n
O/N=C1/CC/C(=N\O)c2nn(-c3ccccc3)nc21,n,n,n
O=C(O)c1cc(O)c2c(c1)C(=O)c1cc(O)cc(O)c1C2=O,14µM,25µM,x
CCN1C(=O)[C@H]2[C@H]3[C@H](O)[C@H](O)C/C(=N/NC(=O)OCc4ccccc4)[C@@H]3CC[C@@H]2C1=O,x,n[13.5 µM],x
O=C(NC(=S)Nc1ccc2c(c1)OCO2)c1ccc(Cl)cc1,n,14µM,n
N#C/C(C(=O)NCc1ccccc1)=C1/SC(Cc2ccc(Cl)cc2)C(=O)N1c1ccccc1 (configuration not stated),n,u,n
COc1cc(/C=C(\NC(C)=O)C(=O)Nc2cccc(O)c2)ccc1OC(C)=O,n,0.089µM,u
Cc1ccc(-c2nnc(SCC(=O)NC3CCS(=O)(=O)C3)nc2-c2ccc(C)cc2)cc1 (configuration not stated),n,n,n
N=C(N)SCc1cc(Cl)cc(Cl)c1O,n,n[13.5 µM],x
CC1=C(C(=O)OCC2CCCO2)C(c2ccc(C)o2)C2=C(CC(c3ccc(N(C)C)cc3)CC2=O)N1 (configuration not stated),n,10µM,n
Cc1ccc(S(=O)(=O)Nc2c(C)nc3nc[nH]n3c2=O)c(C)c1,x,n,x
COc1ccc(C2C(C(=O)Nc3cccnc3)=C(C)Nc3nc(-c4cccs4)nn32)cc1 (configuration not stated),n,n,n
COc1ccc(NS(=O)(=O)/C=C/c2ccccc2)cc1,n,2.5µM,n
COc1ccc(C2Oc3cc(OC)cc(OC)c3CC2O)cc1 (configuration not stated),n,n,x
O=C(CCSCc1ccc(Cl)cc1)NCCC1=CCCCC1,n,n,n
O=C(NCCCN1CCOCC1)c1cccc(S(=O)(=O)Nc2cc(Cl)ccc2Cl)c1,x,n,x
CSc1ccc(NC(N)=S)cc1,x,n,x
Cc1ccc(Nc2nnc(SCC(=O)Nc3cccnc3Cl)s2)cc1C,n,u,u
CC(C)CC(NC(=O)OCC1c2ccccc2-c2ccccc21)C(=O)O (configuration not stated),n,8.9µM,x
O=S(=O)(c1ccccc1)N1CCC2(CCN(C(c3ccccc3)c3ccccc3)CC2)CC1,n,n,x
